# Screens from PubChem.
# NLRP3 yeast inh: NALP3 inhibition in yeast | AID 2825 | 330,000 tested, 0.39% active | inhibition, % at 10 µM | Yeast reconstituted NLRP3/ASC/caspase-1, beta-gal luminescence, 24 h;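 active = inhibition of 50% or more; inactive = inhibition below 50%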;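 also: plate controls were induced DMSO wells for no effect and uninduced yeast grown without galactose for full effect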
# tim23-1 inh: inhibits growth of tim23-1 mutant yeast. S. cerevisiae tim23-1 growth, BacTiter-Glo luminescence, 24 h. inhibition, % at 20 µM. 330,000 tested, 1.3% active;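 active = growth inhibition of the mutant yeast at or above 50%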;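 also: temperature-sensitive mutant grown at 25 °C; plate controls were DMSO-treated mutant yeast for no effect and medium wells lacking yeast for full effect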
# TIM10 inh: TIM10 yeast growth inhibition; S. cerevisiae TIM10 strain growth, BacTiter-Glo luminescence, 24 h; inhibition, % at 10 µM; AID 463195; 330,000 tested, 1.4% active;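 active = inhibition of 40% or more at the single tested concentration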;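 also: wild-type TIM10 isogenic control strain grown at permissive 25 °C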
# tim10-1 inh: growth inhibitors of tim10-1 mutant yeast. S. cerevisiae tim10-1 ts strain growth, BacTiter-Glo, 24 h. inhibition, % at 20 µM. 330,000 tested, 2.2% active. AID 463190;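 active = inhibition of at least 40%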;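 also: mutant grown at 25 °C; 0% = DMSO wells with yeast and 100% = wells holding no yeast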
# PfHsp90 yeast 2: inhibits growth of yeast expressing Plasmodium falciparum Hsp90 | S. cerevisiae expressing PfHsp90, BacTiter-Glo ATP, 48 h; yeast lacking PDR1 and PDR3 efflux regulators | inhibition, % at 9.4 µM | 310,000 tested, 0.32% active | AID 504621;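 active = every replicate shows inhibition above about 80%, whatever the replicate mean, limit read from the data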;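 also: 0% = DMSO neutral controls and 100% = 20 µM radicicol positive controls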
# An asterisk follows results filed as active; . = not tested or not shown. Most compounds without a hit are left out; they make up all but 3.7% or so of the library.
SMILES,NLRP3 yeast inh,tim23-1 inh,TIM10 inh,tim10-1 inh,PfHsp90 yeast 2
CCCCCCCCCCCCCCCC[n+]1ccccc1,.,.,.,.,114*
Cc1ccc(Cl)cc1NC(=O)COC(=O)C1CCCC1,-2,14,-3,12,31
CCN1CCN(C(c2ccc(C(F)(F)F)cc2)c2ccc3cccnc3c2O)CC1 (stereo not given),44,49,-54,28,121*
CN(C)S(=O)(=O)N1CCN(CC(O)COc2ccc3cc(Br)ccc3c2)CC1 (stereo not given),6,36,40,37,3
c1cc2cc(-c3c(-c4ccc5c(c4)OCO5)noc3-c3ccsc3)ccc2[nH]1,7,20,13,29,3
Cc1ccc(S(=O)(=O)O/N=C2\CCCc3ccccc32)cc1,12,11,11,18,-10
CC(C)(C)C(=O)NC(=S)NNC(=O)c1ccc(-c2ccccc2)cc1,44,49,-31,8,104*
Cc1ccc(NC(=O)c2cc(N3C(=O)C=CC3=O)ccc2Cl)cc1C,5,14,-1,21,110*
Cc1ccc(OC(C)C(=O)N2CCN(c3ccccn3)CC2)cc1 (stereo not given),.,.,.,.,-17
COc1cccc(N=Nc2ccc3cccnc3c2O)c1,31,43,14,13,104*
O=C1/C(=C\c2ccc(Cl)c(Cl)c2)CN(C(=O)CCN2CCOCC2)C/C1=C/c1ccc(Cl)c(Cl)c1,.,.,.,.,107*
CCN(CC)c1ccc(C(=C2C=CC(=[N+](CC)CC)C=C2)c2ccccc2)cc1,.,.,.,.,147*
CC(C)(C)C(=O)NCC12C=CC(O1)C1C(=O)N(c3ccccc3)C(=O)C12 (stereo not given),-2,-3,7,10,104*
CC(C(=O)Nc1cccnc1)n1cc([N+](=O)[O-])cn1 (stereo not given),5,-3,-7,6,-28
O=C(O)c1cccc2c1Cc1cc([N+](=O)[O-])ccc1-2,.,.,.,.,115*
CCCCCCCCCCCCCCCCn1cc[n+](CC(C)=O)c1,.,.,.,.,105*
Cc1occc1C(=O)N/N=C/C=C/c1ccccc1,5,27,-27,-25,3
CCOC(=O)N1CCN(CCCc2ccccc2)CC1,23,6,-6,2,23
COc1ccc(OC)c(/C=C/C(=O)N(C)CC(=O)Nc2ccc(N3CCOCC3)cc2)c1,16,9,4,6,-9
COc1ccc(-n2nc3c(N)n[nH]c3cc2=O)cc1,12,11,6,6,18
CCCCN(CC)CCNC(=O)c1cc2cc3ccc(Cl)cc3nc2o1,-2,14,10,18,2
Cc1cc(C(=O)NC(C)C2CC2)c(Cl)cc1Cl (stereo not given),22,4,-19,-29,-10
O=C(Nc1nc(-c2ccccn2)cs1)C1COc2ccccc2O1 (stereo not given),48,43,-1,24,103*
O=C(Nc1ccc(S(=O)(=O)N2CCOCC2)cc1)C1CCN(S(=O)(=O)c2ccc(F)cc2)CC1,-1,-9,-3,-6,.
Cc1c(Br)c([N+](=O)[O-])nn1CC(=O)N(C)Cc1ccccc1,-2,14,19,4,-11
SMILES,NLRP3 yeast inh,tim23-1 inh,TIM10 inh,tim10-1 inh,PfHsp90 yeast 2
CC(=NNC(=S)N1CCC1)c1ccccn1,.,.,.,.,107*
CCOC(=O)N1CCN(C(=O)c2ccc(CS(=O)Cc3ccc(C)cc3)o2)CC1 (stereo not given),1,0,-6,-5,22
Cc1sc(NC(=O)c2ccco2)c(C(c2cccnc2)N2CCC(C)CC2)c1C (stereo not given),-9,40,39,37,92*
Cc1ccc(O)c(NC(=S)NC(=O)c2ccc(-c3ccc(Cl)cc3)o2)c1,34,23,1,15,122*
Cc1ccc(-c2csc(N3CCN(c4cc5c(cc4Cl)nc(C(C)N)n5CCCO)CC3)n2)cc1 (stereo not given),19,-6,3,-15,-9
Cc1cc(Cl)ccc1C(=O)C1CCCN(C(=O)c2cncs2)C1 (stereo not given),8,-169,-66,37,96*
CC(C)N1CCN(c2ccc(OCC3COC(Cn4cncn4)(c4ccc(Cl)cc4Cl)O3)cc2)CC1 (stereo not given),.,.,.,.,113*
COc1ccccc1C(=O)NNC(=S)NC(=O)c1ccco1,38,-62,-26,-9,104*
O=C(N/N=C/c1ccc([N+](=O)[O-])o1)c1ccccc1NS(=O)(=O)c1cccs1,2,14,-2,2,-44
Cn1c(-c2ccc3c(c2)OCO3)cc(=O)c2ccccc21,-1,11,0,12,-16
CCc1ccc(C(=O)NC(=S)NCc2cccnc2)cc1,37,20,-1,14,-20
N#CSCC(=O)c1cccc2ccccc12,.,.,.,.,97*
CSc1ccc(C=NNc2ccc(S(=O)(=O)Nc3ccccc3C(=O)O)cc2[N+](=O)[O-])cc1,18,6,9,0,-1
O=C(/C=C/c1ccco1)Nc1ccc2nc3n(c(=O)c2c1)CCCC3,3,20,-5,-38,6
O=C(Nc1ccc2c(c1)C(=O)OC2)c1ccc(Cl)cc1,15,-4,-1,-10,-34
COc1ccc(-c2sc3ccccc3c2/C=C/c2ccncc2)cc1,7,-45,-71,-110,106*
COc1ccc(C)cc1N=Nc1ccc(O)c2ncccc12,.,.,.,.,109*
CC(=O)NC(c1ccco1)c1ccc2cccnc2c1O (stereo not given),34,17,-11,30,4
CN(C)CCNC(=S)Nc1ccccc1Cl,13,-18,-12,-15,27
Cc1sc2ncnc(N/N=C/c3ccccc3O)c2c1C,.,.,.,.,101*
COc1ccc(NC(=O)c2cccc(OS(=O)(=O)N(C)C)c2)cc1,6,-12,5,11,-18
Oc1ccc(C=NN=C2c3ccccc3-c3ccccc32)c(O)c1,.,.,.,.,137*
Cc1ccc(N/N=C(\C#N)C(N)=S)c(C)c1,.,.,.,.,101*
Cc1ccc(NC(=O)c2cc(N3C(=O)C=CC3=O)ccc2N2CCOCC2)cc1,.,.,.,.,106*
CC(=O)NS(=O)(=O)c1ccc(Nc2ccc([N+](=O)[O-])c3nonc23)cc1,23,10,16,8,5
CCCCN(C(=O)c1ccc(-n2nc(C)cc2C)cc1)c1c(N)n(CCC)c(=O)[nH]c1=O,7,9,3,1,9
O=C(NCc1ccc2c(c1)OCO2)c1ccc(Br)cc1,25,37,-71,-21,89*
O=C1C2C3C=CC(CNS(=O)(=O)c4ccccc4[N+](=O)[O-])(O3)C2C(=O)N1c1ccccc1 (stereo not given),-21,5,10,22,111*
